Assay results published in PubChem BioAssay AID602332 (National Center for Advancing Translational Sciences (NCATS), 2012).
“And” between values parts separate entries of the source, which are not always exact repeats. Identical values can stand only once. Hit rate of the full screen: of about 420,000 compounds, about 75 (0.02%) were called active. Shown is part of a subset that was picked to be rich in actives. Values without a mark were called inactive. Calls follow the shape of the dose curve; as a rule, active = well fitted activation curve with a large enough effect; inconclusive = small, poorly fitted or top-dose-only effect; inactive = no such curve, though single readings can be large or run the other way.

experiment: qHTS for Inducers of the Endoplasmic Reticulum Stress Response (ERSR) in Human Glioma: qHTS; details: U87-MG GRP78 promoter luciferase reporter, 16 h; activation: active compounds read high; also: nearly all actives have a fitted effect of over 35% in size; as to activation: % of control where 0% means no effect
Description: Primary protein unfolding takes place for many diseases, including diabetes and hypoxia, , and triggers a reaction in the cells called ER stress response (ERSR). ). ERSR is designed as a repair mechanism, but ultimately leads to cell death via apoptosis if conditions triggering protein unfolding persist (1). The molecular clue to ERSR activation is the enhancement of the expression of key molecular chaperones, including the glucose regulated protein (GRP) 78. GRP78 is the main sensor for protein folding and the main actuator of the ERSR.
In a collaboration between the Southern Research Institute and the NIH Chemical Genomics Center, a cell based screen was developed that reliably uses GRP78 as a sensor to identify small molecules as inducers of ERSR. In resting conditions, GRP78 binds proteins and acts as a natural repressor. Once unfolded proteins are present in the ER, GRP78 releases some of the repressors and binds to the unfolded proteins. The release of the repressors executes the ERSR program. Using a human glioma cell line in a miniaturized, luminescent format, a high-throughput screen was developed to identify actuators of the ERSR.
(1) Soboloff, J. and S. A. Berger (2002). "Sustained ER Ca2+ depletion suppresses protein synthesis and induces activation-enhanced cell death in mast cells." J Biol Chem 277(16): 13812-20.
NIH Chemical Genomics Center [NCGC]
NIH Molecular Libraries Probe Centers Network [MLPCN]
Assay Submitter (PI): Maurizio Grimaldi, Southern Research Institute
Stable transfected human glioma cell line, U87-MG, are dispensed at density 1000 cells/well into Greiner white solid bottom 1536-well assay plates. Compounds are transferred via Kalypsys pin tool equipped with 1536-pin array (10nl slotted pins, V&P Scientific, San Diego, CA). The assay plates will be incubated for 16 hours and developed by adding appropriate quantities of the Promega Bright Glo reagent. The plates will be incubated at room temperature for 10 minutes prior to being transferred into a ViewLux high-throughput CCD imager (PerkinElmer), wherein end-point measurements of luminescence are acquired.
Potency is read from the fitted curve at half-maximal effect.

| SMILES | activation | Potency |
| --- | --- | --- |
| COC(=O)c1ccccc1-c1cc(C)cc2c1OC(CNC(=O)C1CCOC1)C2 (stereo not drawn) | -1.81% |  |
| C(=Nc1ccc(/C=C/c2ccnc3ccccc23)cc1)Nc1ccc(/C=C/c2ccnc3ccccc23)cc1 | -10.1% |  |
| COc1ccc(-n2c(CNC(=O)c3cc(C(F)(F)F)ccc3Cl)nnc2SC)cc1 | -6.93% |  |
| COc1ccccc1C(=O)N[C@@H]1c2ccccc2C2(CCN(Cc3nc(C(C)C)cs3)CC2)[C@H]1O | -7.22% |  |
| C[N+](C)(CCOc1ccccc1)Cc1cccs1 (tested in a mixture with another compound) | -5.19% |  |
| Cc1nc2cc(NC(=O)[C@@H]3C[C@@H](Sc4ccccn4)CN3Cc3ccccc3C)ccc2s1 | -3.4% |  |
| CC(=O)OC[C@H]1O[C@@H](O[C@H]2[C@H](O)[C@@H](OC(=O)c3ccccc3C(=O)O)[C@H](O)O[C@@H]2COC(C)=O)[C@H](O)[C@@H](OC(=O)c2ccccc2C(=O)O)[C@@H]1O | -0.805% |  |
| COc1ccccc1-c1nc(NCc2cccs2)c2ccccc2n1 | -5.15% |  |
| Cc1cc(-c2ccnc(-n3ncc(C(=O)NCCc4ccncc4)c3C)n2)c(C)s1 | -1.46% |  |
| CC(CCC(=O)O)C1CCC2C3C(O)C[C@@H]4CC(O)CC[C@@]4(C)C3CC[C@@]12C (stereo partly drawn) | -5.26% and -4.28% |  |
| OCC1CCCN(c2nc3cc4c(cc3cc2CNCc2cccs2)OCO4)C1 (stereo not drawn) | -3.02% |  |
| CCC1CN(CCNC(=O)c2cccc(C)n2)Cc2cc(OC)ccc2O1 (stereo not drawn) | -0.701% |  |
| CCC1CN(CCNC(=O)c2cccnc2C)Cc2cc(OC)ccc2O1 (stereo not drawn) | -0.134% |  |
| Cc1cnc(-n2ncc(C(=O)N3CCN(C(C)C)CC3)c2-c2ccco2)nc1-c1ccc(F)cc1 | -4.71% |  |
| COc1cc(-c2cccnc2)cc2c1OCCN(C(=O)Cc1csc(C)n1)C2 | -6.23% |  |
| CC1(C)OC(C(O)(c2ccccc2)c2ccccc2)C(C(O)(c2ccccc2)c2ccccc2)O1 (stereo not drawn) | -4.02% |  |
| COCc1c(C(=O)NC2CCCCC2)cnn1-c1nccc(-c2ccccc2OC)n1 | 0.854% |  |
| COc1cc(=O)n2c(c1C(=O)NC(C)c1ccco1)CCN(Cc1cc(C)cc(C)c1)CC2 (stereo not drawn) | -3.17% |  |
| Cc1cccc(CNC(=O)c2cnn(-c3nccc(-c4ccccc4F)n3)c2C2CC2)n1 | -2.43% |  |
| N#Cc1ccccc1-c1ccc2ncnc(NCc3cccnc3)c2c1 | -2.79% |  |
| O=C(NCC1(N2CCCCC2)CCCCC1)c1ccc(NS(=O)(=O)c2ccc(F)cc2)cc1 | -3.09% |  |
| O=c1cc(-c2ccc(O)cc2)oc2c([C@@H]3O[C@H](CO)[C@@H](O)[C@H](O)[C@H]3O)c(O)cc(O)c12 | -0.663% |  |
| Cc1cnc(C(=O)N2CCOc3ccc(CN4CCCC(C(=O)c5cccnc5)C4)cc3C2)[nH]1 (stereo not drawn) | -3.36% |  |
| Cc1cc(C(=O)NCC2Cc3cccc(-c4cncnc4)c3O2)c(C)o1 (stereo not drawn) | -0.609% |  |

| SMILES | activation | Potency |
| --- | --- | --- |
| COCC(=O)Nc1cc(C(=O)N2CCCC(c3ccccc3)CC2)c2c(c1)nc(-c1ccncc1)n2C (stereo not drawn) | 1.99% |  |
| CCC1CN(CCNC(=O)c2ccsc2)Cc2cc(OC)ccc2O1 (stereo not drawn) | -2.11% |  |
| CC1=C(/C=C/C(C)=C/C=C/C(C)=C/C=C/C=C(C)/C=C/C=C(C)/C=C/C(=O)[C@]2(C)C[C@@H](O)CC2(C)C)C(C)(C)C[C@H](O)C1 | -0.817% |  |
| O=c1cc(-c2ccc(O)cc2)oc2c(-c3cc(-c4cc(=O)c5c(O)cc(O)cc5o4)ccc3O)c(O)ccc12 | -1.39% |  |
| COC(=O)c1ccccc1C(=O)NCc1nc(N2CCCC2)c2cccc(C)c2n1 | -2.48% |  |
| O=S(O)CNc1ccc(S(=O)(=O)c2ccc(NCS(=O)O)cc2)cc1 | -4.53% |  |
| CCOCCOC(=O)C(C)Oc1ccc(Oc2ncc(C(F)(F)F)cc2Cl)cc1 (stereo not drawn) | 3.45% |  |
| CC(=O)/C(C)=N\O | -3.3% |  |
| CCc1noc(C)c1C(=O)NCCN1Cc2cc(OC)ccc2OC(CC)C1 (stereo not drawn) | -4.48% |  |
| CCOC(=O)Cc1cccc(-c2cc(CCCCCCc3ccc(O[C@H]4O[C@H](COC(C)=O)[C@@H](OC(C)=O)[C@H](OC(C)=O)[C@@H]4OC(C)=O)c(-c4cccc(CC(=O)OCC)c4)c3)ccc2O[C@H]2O[C@H](COC(C)=O)[C@@H](OC(C)=O)[C@H](OC(C)=O)[C@@H]2OC(C)=O)c1 | -3.38% |  |
| COc1cc(C[C@H]2NCCc3cc(O)c(O)cc32)cc(OC)c1OC | -2.86% |  |
| COC(=O)c1c(OCc2ccc(F)cc2)cc(=O)n2c1CCN(Cc1ccc3cccnc3c1)CC2 | -4.1% |  |
| O=C1OCCC=C1[C@@H](O)CCc1ccccc1 | 3.05% |  |
| C=C(C)C1CC=C(C)C(O)C1 (stereo not drawn) |  | 11.2 µM (active) |
| CC(C)N1C[C@@H](NCc2ccccc2O)C[C@H]1C(=O)N1CCN(c2cccc(C(F)(F)F)c2)CC1 | -4.06% |  |
| Cc1cc(C)cc(CN2CCc3nnc(C(NS(C)(=O)=O)C(C)C)n3CC2)c1 (stereo not drawn) | -4.09% |  |
| O=S(O)S(=O)(=O)O | -8.27% |  |
| CCCC(=O)O[C@]1(C(=O)COC(=O)CC)CC[C@@H]2[C@@H]3CCC4=CC(=O)CC[C@]4(C)[C@H]3[C@@H](O)C[C@@]21C | -2.74% |  |
| C=C1C(=O)C23C(O)C1CCC2[C@]12COC3(O)C(O)C1C(C)(C)CC[C@H]2O (stereo partly drawn) | -12.5% |  |
| CC(=O)OCC1OC(C#CCCCc2ccccc2)C=CC1OC(C)=O (stereo not drawn) | -2.84% and 1.87% |  |
| Cc1cnc(C)c(-c2cc(F)c3c(c2)CC(CNC(=O)c2cccc(Cn4cccn4)c2)O3)n1 (stereo not drawn) | -2.2% |  |
| CC(C)C(=O)NC(C)c1nnc2n1CCN(Cc1cccc3ncccc13)CC2 (stereo not drawn) | -2.92% |  |
| Cc1ncc2c(c1CNS(=O)(=O)N(C)C)CCN(C(=O)c1ccccc1F)C2 | -3.66% |  |
| CO[C@H]1COC(=O)[C@@H](OCc2ccccc2)/C=C\[C@H](C)[C@@H](OC)COC(=O)[C@H](OCc2ccccc2)/C=C\[C@@H]1C | -0.0422% |  |
